# Screening data: PubChem BioAssay, several laboratories
# HSF1 inhib – HSF1 inhibition; hit rate 0.77% among 300,000; NIH3T3-HGL HSE-luciferase, MG132-induced, luminescence 8 h; stronger effect = lower value; activity change, negative = inhibition, % at 7.5 µM (by protocol); AID 2098;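 active = more than half of replicate wells show activity change below -50%, luminescence cut by over half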;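 note: luciferase reports HSF-1 transcriptional activity via heat shock element; 0% = median of DMSO wells and -100% = zero luminescence signal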
# STAT3 inh – inhibitors of IL-6 induced STAT3 signaling; hit rate 0.89% among 190,000; inhibition, % at 5.5 µM; AID 862; U3A cells, IL-6 STAT3-luciferase reporter, luminescence; host cell line lacks STAT1;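 active = inhibition above the mean inhibition across all screened compounds plus 3 SD, cut at about 44% in these data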;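 note: 0% = DMSO only wells and 100% = 100 µM nifuroxazide control wells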
# STAT1 blocker – reduces IFN-gamma driven STAT1 reporter signal | hit rate 0.35% among 200,000 | AID 920 | NIH 3T3 STAT1-luciferase reporter, luminescence | inhibition, % at 5.5 µM;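 active = inhibition above a set limit, the mean inhibition across all tested compounds plus 3 SD, cut at about 34% in these data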;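 note: 0% = IFN-gamma with DMSO and 100% = IFN-gamma with 300 µM nifuroxazide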
# PPC-1+TRAIL kill – compounds killing PPC-1 cancer cells with TRAIL present (potentiator screen, no TRAIL-free arm); PPC-1 cells + TRAIL, ATPLite viability luminescence; cell killing (% activity), % at 4 µM or 5 µM; hit rate 0.41% among 220,000;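 active = cell killing above 50% in the first pass at 4 µM, then a duplicate retest at 5 µM averaging 50% or more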;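 note: plate controls were cells with TRAIL plus DMSO for no effect and medium-only wells lacking cells for full effect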
# C8 TRAIL sens – caspase-8 TRAIL sensitization; NB7+C8 cells + TRAIL, ATPlite viability luminescence; inhibition (viability loss, TRAIL sensitization), % at 10 µM; hit rate 1% among 360,000;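 active = compounds causing at least 50% loss of cell viability in the single-dose screen, relative to plate controls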
# HSP90 inh – blocks HSP90-mediated luciferase refolding in reticulocyte lysate; Rabbit reticulocyte lysate, luciferase refolding luminescence, 3 h; inhibition, % at 5.6 µM; hit rate 0.91% among 290,000; AID 1789;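 active = inhibition above the screen-wide mean plus 3 SD, computed separately per campaign, cut at about 16% in these data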;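 note: 0% = DMSO wells and 100% = 60 µM geldanamycin wells; inhibitors lower the luminescence because luciferase stays unfolded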
# PPC1 cytotox – kills PPC-1 cells; shares compounds with PPC-1+TRAIL kill; PPC-1 viability, ATPlite luminescence, overnight; hit rate 50% among 1,200; cytotoxicity, % at 5 µM; AID 1447;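 active = reconfirmed compounds whose average cytotoxicity reaches 50% or more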;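 note: 0% = DMSO-treated cells and 100% = wells holding medium but no cells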
# HSP90 confirm – HSP90 inhibition, confirmation assay. shares compounds with HSP90 inh. rabbit reticulocyte lysate, luciferase refolding luminescence, 3 h. inhibition, % at 5.9 µM. hit rate 64% among 2,300; in the data active = inhibition above about 18%;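 note: 0% = vehicle wells and 100% = reference inhibitor wells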
# luciferase ctr – counter-screen for HSP90 inhibitors: inhibitors of firefly luciferase; shares compounds with HSP90 inh; purified native firefly luciferase, luminescence; inhibition, % at 5.9 µM; hit rate 48% among 2,300;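 active = inhibition above the mean inhibition of all tested sample wells plus 3 SD, cut at about 10% in these data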;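 note: 0% = DMSO with luciferase and 100% = wells lacking luciferase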
# Target sequence (P08659 whole entry, looked up): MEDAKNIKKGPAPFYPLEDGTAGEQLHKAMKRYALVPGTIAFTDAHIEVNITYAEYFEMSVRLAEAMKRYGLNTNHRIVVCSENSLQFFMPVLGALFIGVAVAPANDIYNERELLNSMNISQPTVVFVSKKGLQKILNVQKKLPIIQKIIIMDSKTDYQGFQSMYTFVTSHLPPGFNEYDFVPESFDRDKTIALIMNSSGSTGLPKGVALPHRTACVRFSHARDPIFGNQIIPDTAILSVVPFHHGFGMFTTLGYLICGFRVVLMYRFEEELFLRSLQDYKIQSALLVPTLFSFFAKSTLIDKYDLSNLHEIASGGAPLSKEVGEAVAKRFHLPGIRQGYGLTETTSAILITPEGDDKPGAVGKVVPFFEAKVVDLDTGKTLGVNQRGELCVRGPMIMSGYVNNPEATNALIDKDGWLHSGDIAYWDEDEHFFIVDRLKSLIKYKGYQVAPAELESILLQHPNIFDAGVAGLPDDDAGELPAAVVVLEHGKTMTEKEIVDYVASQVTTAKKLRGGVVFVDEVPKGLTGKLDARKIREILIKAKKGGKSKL
# The depositor's hits bear a star; x = not tested or not shown. Only some compounds are listed: those with a hit (about 2.4% of all), similar ones and a draw of the others.
SMILES,HSF1 inhib,STAT3 inh,STAT1 blocker,PPC-1+TRAIL kill,C8 TRAIL sens,HSP90 inh,PPC1 cytotox,HSP90 confirm,luciferase ctr
CC(C)COC(=O)N1CCCCC1c1cc(C(=O)Nc2ccccc2)no1 (stereo not given),x,x,x,x,3.7,x,x,x,x
O=C(O)c1ccccc1NC(=O)C1CCCO1 (stereo not given),-8.5,0.5,-4.4,6.8,-14.5,-0.4,6.4,x,x
Cc1ccc(C(=O)Nc2ccc3c(c2)OCCO3)o1,-4.9,20.1,-10.5,62.0*,53.6*,5.1,58.7*,x,x
Cc1ccc(C(=O)n2c(N)nc3ccccc32)cc1,-12.9,103.1*,88.9*,92.2*,95.2*,59.7*,92.8*,88.7*,83.0*
COC(=O)c1ccccc1Nc1ccccc1,-3.3,4.1,-5.0,-2.6,26.4,-2.2,x,x,x
CCN(CCO)c1ccc(N=Nc2cc(C)[nH]n2)cc1,-33.6,x,x,77.4*,85.9*,57.5*,78.2*,76.4*,67.7*
CCC(CO)Oc1cc(NCc2ccccc2)c2ncn(C(C)C)c2c1 (stereo not given),x,x,x,x,18.9,x,x,x,x
O=C(Nc1cnc2ccccn2c1=O)c1ccc(Cl)cc1Cl,3.1,70.4*,40.8*,37.4,62.2*,14.8,47.8,x,x
Cc1ccc2c(c1)sc(=NC(=O)c1cccs1)n2C,-31.3,88.1*,81.4*,88.3*,91.4*,27.6*,84.9*,83.9*,79.7*
CCOC(=O)C1CCN(S(=O)(=O)c2ccc(NC(=O)OC)cc2)CC1,-8.0,15.0,11.5,8.2,4.5,4.6,8.8,x,x
O=C(C[C@H]1CC[C@@H]2[C@H](COC[C@H](O)CN2C(=O)c2cnccn2)O1)NCc1ccc(Cl)cc1,x,x,x,x,-4.5,x,x,x,x
COc1cc(C)c(Cl)cc1S(=O)(=O)NCc1ccccn1,-1.2,x,x,x,6.9,-3.2,x,x,x
Cc1cc(C(=O)CSc2n[nH]c(-c3ccccc3F)n2)c(C)n1Cc1cccs1,11.4,15.6,6.8,15.5,-16.6,3.2,x,x,x
O=C(Nc1ccc(NC(=O)c2ccccn2)cc1)C(=O)Nc1ccc2c(c1)OCCO2,-5.6,12.8,-15.1,-6.7,-3.5,-0.7,x,x,x
O=C(Nc1ccc(N2CCCCC2)cc1)c1ccccn1,-66.9*,109.6*,95.7*,96.5*,92.9*,91.9*,96.5*,93.2*,89.3*
CC(C)(C)c1ccc(S(=O)(=O)/N=C2\C=C(NS(=O)(=O)c3ccccc3)C(=O)c3ccccc32)cc1,16.7,x,x,x,13.6,-1.2,x,x,x
Cc1ccc(C(=O)O/N=C(\N)c2ccccc2)c(Cl)c1,-81.4*,x,x,81.2*,94.2*,56.4*,80.4*,79.6*,86.6*
COc1ccc(-n2cnnc2SCC(=O)c2cc(C)n(Cc3cccs3)c2C)cc1,9.4,9.4,-5.6,3.4,9.1,0.5,2.1,x,x
Cc1ccc(C(=O)CN2C(=O)c3ccccc3S2(=O)=O)cc1,-75.2*,x,x,45.1,29.3,24.4*,45.7,56.7*,-8.6
O=C(Nc1nccs1)c1ccc(-c2ccc([N+](=O)[O-])cc2)o1,-13.2,25.8,-58.1,27.7,23.4,5.9,x,x,x
CC(C)c1ccc(/C=N/NC(=O)c2ccccn2)cc1,10.7,x,x,68.7*,81.0*,28.1*,66.3*,69.0*,62.8*
Cc1cc(C(=O)CN2C(=O)C3CC=CCC3C2=O)c(C)n1-c1ccccc1 (stereo not given),2.4,17.8,-42.7,48.5,62.8*,9.0,53.0*,x,x
CCOC1=C2[C@@H](CN(S(=O)(=O)c3ccc(C)cc3)[C@H]2c2ccccc2F)[C@H]2C(=O)NC(=O)[C@H]2C1,x,x,x,x,-8.5,x,x,x,x
c1ccc(-c2nc(-c3ccccn3)no2)cc1,10.7,98.3*,62.2*,71.8*,75.3*,45.9*,66.0*,79.5*,70.3*
CCN(CC(=O)NCc1ccc(F)cc1)C(=O)C1CCN(C(=O)Nc2ccccc2)CC1,-6.4,-1.5,-3.4,7.3,-8.3,2.3,7.2,x,x
SMILES,HSF1 inhib,STAT3 inh,STAT1 blocker,PPC-1+TRAIL kill,C8 TRAIL sens,HSP90 inh,PPC1 cytotox,HSP90 confirm,luciferase ctr
O=C(Nc1ccc2c(c1)OCCO2)c1ccccn1,-5.8,69.5*,47.0*,42.8,74.8*,24.8*,53.0*,66.6*,52.6*
Cc1cc(C)c2c(N)c(C(=O)Nc3ncc(C)s3)sc2n1,x,107.6*,87.2*,96.0*,94.0*,70.2*,95.9*,91.6*,87.5*
O=[N+]([O-])c1ccccc1S(=O)c1ccccc1[N+](=O)[O-],x,x,x,x,0.0,x,x,x,x
CC(=O)c1cc(C#N)c(NCc2ccccc2)nc1C,2.4,8.1,-7.2,2.3,1.0,-3.0,x,x,x
O=c1[nH][nH]c2c1[C@H](c1ccc(Cl)cc1)O[C@H](C1CCCCC1)C2,x,x,x,x,-8.9,x,x,x,x
CC(C)(C)C(=O)Nc1ccc(N=Nc2ccccc2)cc1,-78.1*,87.5*,67.0*,61.6*,82.1*,70.5*,68.1*,79.2*,73.5*
Cc1nc(Nc2ccccc2)sc1C(=O)c1ccccc1,6.0,x,x,3.6,-2.7,-1.4,x,x,x
Cc1ccc(-c2nc(-c3ccccn3)no2)cc1,-78.3*,106.7*,90.3*,92.8*,91.9*,93.6*,92.4*,97.7*,93.9*
O=C(C[C@H]1C[C@@H]2c3cc(NC(=O)c4ccc5c(c4)OCO5)ccc3O[C@@H]2[C@H](CO)O1)NCc1cc(F)ccc1F,x,x,x,x,-5.8,x,x,x,x
CCCCN(C(=O)CSc1nnc(Nc2ccc(C)c(C)c2)s1)c1c(N)n(Cc2ccccc2)c(=O)[nH]c1=O,21.5,-1.8,1.0,32.8,43.5,-1.3,40.3,x,x
CC(C)COC(=O)N1CCCCC1c1cc(C(=O)N2CCOCC2)no1 (stereo not given),x,x,x,x,-1.9,x,x,x,x
N/C(=N\OC(=O)c1ccc(Cl)cc1Cl)c1ccncc1,20.2,x,x,4.0,36.6,-2.2,x,x,x
COc1cc(NC(=O)CN2C(=O)CN(C)C2=O)c(C)cc1[N+](=O)[O-],-2.7,-4.5,1.5,13.8,-13.6,-3.4,x,x,x
Clc1cccc(-c2nc(-c3ccccn3)no2)c1,12.7,80.6*,53.9*,70.1*,77.3*,57.4*,66.3*,81.9*,75.7*
CCCCNC(=O)c1nc(C2CCN(S(=O)(=O)c3c(F)cccc3F)CC2)oc1-c1cccc(C(F)(F)F)c1,x,x,x,x,-4.2,x,x,x,x
CC(C)(C)n1nnnc1C(c1cc2ccccc2o1)N1CCCCC1 (stereo not given),x,x,x,x,7.9,x,x,x,x
c1cn(CCCNc2ncnc3nc[nH]c23)cn1,2.2,14.7,-2.4,7.1,-8.6,1.6,x,x,x
COc1cc(/C=N/Nc2cccc3cccnc23)cc(OC)c1O,11.9,2.8,-14.3,15.1,43.0,3.2,x,x,x
CCCCCCCCN1C(=O)[C@H](CC(=O)NCc2ccc(OC)c(OC)c2)C[C@@]2(C(=O)OCC)CCCC=C12,x,x,x,x,1.3,x,x,x,x
CC(=O)NC(c1cccc(F)c1)c1nc(-c2csc3ccccc23)cs1 (stereo not given),x,x,x,x,26.2,x,x,x,x
c1ccc2c(c1)CCN(c1nc3cc4c(cc3s1)OCCO4)C2,-34.5,87.8*,36.7*,84.4*,75.0*,53.5*,84.4*,73.3*,73.8*
CN(C)c1cccc(C(=O)N/N=C/c2ccccc2F)c1,x,88.8*,68.6*,61.5*,78.6*,35.7*,58.7*,73.2*,59.8*
Cn1c(C(=O)NN)cc2cc(Oc3ccccc3)ccc21,-4.0,x,x,x,26.0,3.5,x,x,x
c1ccc(-c2nc3cc4ccccc4cc3[nH]2)nc1,-16.4,86.3*,43.5*,89.1*,86.3*,25.8*,90.0*,72.1*,65.6*
